# Among all 5,500 compounds or so, about 2,000 (36%) were called active. Inconclusive results (about 18%) are left out. The list shows a part of the results. Values without a mark were called inactive. No stated cut-off is given here; in the data, active means normalized growth mostly below about 0.91 (no sharp cut-off); inconclusive means no clear call, values can overlap the other calls; inactive means mostly above about 0.92.
# Test: chemical genetic growth profiling, strain panel (AID 1159580);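 further: tested at 20 µM; growth read once vehicle control cultures reached saturation at 30 °C; 1 = growth at the plate median or of vehicle wells; lower values mean less growth of the strain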
# Settings: S. cerevisiae deletion strains, growth OD
smiles,measurement,setting,value
CC(=O)Oc1ccc(O)cc1,normalized growth,"locus YAL013W, strain DEP1, active compounds read low",0.942
same,normalized growth,"locus YAL021C, strain ccr4, active compounds read low",1.03
same,normalized growth,"locus YAL026C, strain drs2, active compounds read low",0.953
same,normalized growth,"locus YAL030W, strain snc1, active compounds read low",0.994
same,normalized growth,"locus YBL061C, strain skt5, active compounds read low",0.977
same,normalized growth,"locus YBR009C, strain hhf1, active compounds read low",0.963
same,normalized growth,"locus YBR021W, strain FUR4, active compounds read low",0.796 (active)
same,normalized growth,"locus YBR023C, strain chs3, active compounds read low",0.982
same,normalized growth,"locus YBR171W, strain sec66, active compounds read low",0.974
same,normalized growth,"locus YBR229C, strain ROT2, active compounds read low",1.02
same,normalized growth,"locus YBR231C, strain swc5, active compounds read low",0.971
same,normalized growth,"locus YBR279W, strain paf1, active compounds read low",0.986
same,normalized growth,"locus YCL011C, strain gbp2, active compounds read low",0.989
same,normalized growth,"locus YCL016C, strain dcc1, active compounds read low",0.999
same,normalized growth,"locus YCL029C, strain bik1, active compounds read low",1.03
same,normalized growth,"locus YCL061C, strain MRC1, active compounds read low",0.993
same,normalized growth,"locus YCL069W, strain vba3, active compounds read low",0.987
same,normalized growth,"locus YCR088W, strain abp1, active compounds read low",0.995
same,normalized growth,"locus YDL005C, strain med2, active compounds read low",0.978
same,normalized growth,"locus YDL035C, strain GPR1, active compounds read low",0.922
same,normalized growth,"locus YDL040C, strain nat1, active compounds read low",0.994
same,normalized growth,"locus YDL074C, strain BRE1, active compounds read low",1
same,normalized growth,"locus YDL101C, strain DUN1, active compounds read low",1
same,normalized growth,"locus YDL134C, strain PPH21, active compounds read low",0.89
same,normalized growth,"locus YDL185W, strain tfp1, active compounds read low",1.03
same,normalized growth,"locus YDL192W, strain arf1, active compounds read low",1.02
same,normalized growth,"locus YDR001C, strain nth1, active compounds read low",0.987
same,normalized growth,"locus YDR069C, strain doa4, active compounds read low",1.02
same,normalized growth,"locus YDR101C, strain arx1, active compounds read low",1.02
same,normalized growth,"locus YDR137W, strain rgp1, active compounds read low",0.936
same,normalized growth,"locus YDR150W, strain NUM1, active compounds read low",0.999
same,normalized growth,"locus YDR159W, strain sac3, active compounds read low",0.967
same,normalized growth,"locus YDR162C, strain NBP2, active compounds read low",0.916
same,normalized growth,"locus YDR195W, strain ref2",0.997
same,normalized growth,"locus YDR297W, strain sur2, active compounds read low",0.987
same,normalized growth,"locus YDR318W, strain mcm21, active compounds read low",1
same,normalized growth,"locus YDR334W, strain swr1, active compounds read low",0.986
same,normalized growth,"locus YDR335W, strain msn5, active compounds read low",0.995
same,normalized growth,"locus YDR388W, active compounds read low",1.02
same,normalized growth,"locus YDR392W, strain spt3, active compounds read low",0.844
same,normalized growth,"locus YDR502C, strain sam2, active compounds read low",1.02
same,normalized growth,"locus YEL003W, strain gim4, active compounds read low",0.986
same,normalized growth,"locus YEL037C, strain rad23, active compounds read low",0.987
same,normalized growth,"locus YEL061C, strain CIN8 (second series), active compounds read low",0.98
same,normalized growth,"locus YEL061C, strain CIN8, active compounds read low",1
same,normalized growth,"locus YER015W, strain faa2, active compounds read low",0.992
same,normalized growth,"locus YER016W, strain bim1, active compounds read low",1.01
same,normalized growth,"locus YER110C, active compounds read low",1.04
same,normalized growth,"locus YER111C, strain swi4, active compounds read low",0.969
same,normalized growth,"locus YER155C, strain BEM2 (second series), active compounds read low",0.959
same,normalized growth,"locus YER155C, strain BEM2, active compounds read low",1.01
same,normalized growth,"locus YER167W, strain BCK2, active compounds read low",0.976
same,normalized growth,"locus YFR010W, strain ubp6, active compounds read low",0.969
same,normalized growth,"locus YGL078C, strain dbp3, active compounds read low",1.02
same,normalized growth,"locus YGL086W, strain mad1, active compounds read low",0.984
same,normalized growth,"locus YGL167C, strain pmr1, active compounds read low",0.988
same,normalized growth,"locus YGL173C, strain kem1, active compounds read low",0.975
same,normalized growth,"locus YGL227W, strain vid30, active compounds read low",0.983
same,normalized growth,"locus YGL240W, strain doc1, active compounds read low",0.926
same,normalized growth,"locus YGL248W, strain PDE1, active compounds read low",0.923
same,normalized growth,"locus YGL253W, strain hxk2, active compounds read low",0.973
same,normalized growth,"locus YGR135W, strain pre9, active compounds read low",0.99
same,normalized growth,"locus YGR229C, strain SMI1, active compounds read low",0.572 (active)
same,normalized growth,"locus YGR252W, strain gcn5, active compounds read low",0.87
same,normalized growth,"locus YHR013C, strain ard1, active compounds read low",0.975
same,normalized growth,"locus YHR027C, strain rpn1, active compounds read low",0.987
same,normalized growth,"locus YHR030C, strain SLT2, active compounds read low",0.994
same,normalized growth,"locus YHR079C, strain IRE1 (second series), active compounds read low",1.02
same,normalized growth,"locus YHR094C, strain hxt1, active compounds read low",1.02
same,normalized growth,"locus YHR129C, strain ARP1, active compounds read low",0.994
same,normalized growth,"locus YHR142W, strain chs7, active compounds read low",0.996
same,normalized growth,"locus YHR200W, strain rpn10, active compounds read low",1.03
same,normalized growth,"locus YIL066C, strain RNR3, active compounds read low",0.852 (active)
same,normalized growth,"locus YIL073C, strain SPO22, active compounds read low",0.89
same,normalized growth,"locus YIL125W, strain kgd1, active compounds read low",1.02
same,normalized growth,"locus YIR030C, strain dcg1, active compounds read low",1.04
same,normalized growth,"locus YJL092W, strain hpr5, active compounds read low",0.983
same,normalized growth,"locus YJL095W, strain BCK1 (second series), active compounds read low",0.996
same,normalized growth,"locus YJL095W, strain BCK1, active compounds read low",0.976
same,normalized growth,"locus YJL115W, strain asf1, active compounds read low",0.988
same,normalized growth,"locus YJL129C, strain trk1, active compounds read low",1.01
same,normalized growth,"locus YJL134W, strain LCB3, active compounds read low",1.03
same,normalized growth,"locus YJL154C, strain vps35, active compounds read low",0.985
same,normalized growth,"locus YJL164C, strain tpk1, active compounds read low",0.975
same,normalized growth,"locus YJL166W, strain qcr8, active compounds read low",0.978
same,normalized growth,"locus YJL168C, strain set2, active compounds read low",1.02
same,normalized growth,"locus YJL187C, strain SWE1 (second series), active compounds read low",0.997

# — PubChem BioAssay AID1159580 (chemical genetic matrix, 2015)
